Source: PubChem
IP6K1 inhibitor – inhibitors of human IP6K1 | Q92551 | IP6K1 kinase, ADP-Glo luminescence, 2 h; stronger effect = lower value | activity change, % (series mostly up to about 58 µM) | 140,000 compounds, 0.81% hits; in the data active = activity change below about -25%; also: % is scaled to controls: 0 for no effect and ±100 for the full control effect
Target sequence (Q92551 whole entry, looked up): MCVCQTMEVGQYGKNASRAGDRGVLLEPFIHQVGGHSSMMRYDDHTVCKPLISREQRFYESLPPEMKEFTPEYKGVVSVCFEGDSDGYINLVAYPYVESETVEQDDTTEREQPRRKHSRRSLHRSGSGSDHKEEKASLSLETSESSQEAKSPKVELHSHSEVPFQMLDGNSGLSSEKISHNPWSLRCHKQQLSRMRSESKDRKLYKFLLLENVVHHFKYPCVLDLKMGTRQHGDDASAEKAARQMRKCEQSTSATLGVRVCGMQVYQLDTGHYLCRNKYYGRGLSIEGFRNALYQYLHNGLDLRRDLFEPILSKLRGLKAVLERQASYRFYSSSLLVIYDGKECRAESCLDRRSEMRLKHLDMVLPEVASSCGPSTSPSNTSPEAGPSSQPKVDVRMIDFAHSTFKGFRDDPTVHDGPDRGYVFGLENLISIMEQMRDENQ
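ADP-Glo luminescence measures ADP made by human IP6K1 during a 2 h RT reaction with ATP/IP6 (mix at 1.3 mM/130 uM); top library doses 57.5 and 19.1 uM final.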
SNCA viab count – counter-screen for SNCA expression inhibitors: cell viability; 150,000 compounds, 0.12% hits; HEK-293-SNCA-luc viability, GF-AFC fluorescence, 24 h; Potency, µM (top dose mostly 57.1 µM), inactives show at the top dose activity change, negative = cytotoxicity, hits mostly cytotoxic; AID 1671193;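 also: potency is read from the fitted curve at half-maximal effect; 0% = DMSO-treated cells and -100% = medium-only wells without cells; nearly all actives have a fitted effect of over 30% in size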
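HEK-293-SNCA-luc cells (1500/well) plated 24 h, then exposed 24 h to a dilution series; GF-AFC added 30 min at 37C, fluorescence 405/540 nm; normalised to medium-only and DMSO wells, Hill fit.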
SNCA expr inh – inhibitors of alpha-synuclein (SNCA) gene expression; 140,000 compounds, 0.17% hits; AID 1671194; HEK-293 SNCA-luciferase knock-in, luminescence, 24 h; Potency, µM (top dose mostly 57.2 µM), for inactives: top-dose activity change, negative = inhibition, hits mostly inhibitors;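 also: potency is read from the fitted curve at half-maximal effect; plate controls were DMSO cells for no effect and cell-free wells for full effect; nearly all actives have a fitted effect of over 45% in size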
KDM5B inhibitor – KDM5B demethylase inhibition | KDM5B demethylase, FDH-coupled NADH fluorescence (FDH is formaldehyde dehydrogenase) | Potency, µM (top dose mostly 57.7 µM), hits mostly inhibitors | 220,000 compounds, 2.6% hits; also: potency is read from the fitted curve at half-maximal effect; 0% is about no effect; nearly all actives have a fitted effect of over 70% in size
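Here, H3K4me3 peptide (12.5 µM in substrate mix) is demethylated by KDM5BΔAP, 200 nM final, after 10 min compound exposure. Formaldehyde product is coupled through FDH (0.25 U/mL in mix) to NADH fluorescence; 30-min ΔRFU feeds dose-response curves.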
* = called active by the depositor; i = inactive; ? = inconclusive; nt = not tested or not shown; [ ] = another dose, or the depositor's remark. Sampled rows, rich in hits. Any-hit rate of the full collection: about 2.8%. Unless noted, calls follow the shape of the dose curve; as a rule, active = well fitted curve in the direction sought with a large enough effect; inconclusive = small, poorly fitted or top-dose-only effect, or another doubt; inactive = no such curve, though single readings can be large; an effect the other way counts as inactive or inconclusive.

SMILES	IP6K1 inhibitor	SNCA viab count	SNCA expr inh	KDM5B inhibitor
CC(C)(C)OC(=O)N[C@@H](Cc1ccccc1)C(=O)NCC1CCC(C(=O)N[C@@H](CCC(N)=O)C(=O)O)CC1 (some centres not stated)	nt	nt	nt	i
Cc1ccc(-c2ccc3nnc(CNC(=O)Cc4ccsc4)n3n2)cc1C	0	-5%	-1%	?
O=[S+]1([O-])NC2(CCN(CC3CCCC3)CC2)COc2ccccc21	15	-8%	6%	79µM*
CCOC(=O)c1[nH]c2ccccc2c1NC(=O)c1cc(OC)cc(OC)c1	-1	-1%	-7%	i
Cc1cc(C)c(CNC(=O)c2cc(-c3cccc4[nH]ccc34)cc3ncn(C)c23)c(=O)[nH]1	-1	-9%[87.6 µM]	-2%[87.6 µM]	?
Cc1cn2nc(C(=O)NCc3cccc(C(F)(F)F)c3)cc2c(N2CCSCC2)n1	6	1%	3%	28µM*
CN1CCCCCCN(C(=O)c2cnccn2)[C@H]2CCC[C@H]2C1=O	-5	8%	-12%	i
Cc1ccc(-c2cn[nH]c2C2CCCN(C(=O)c3[nH]ncc3Cl)C2)cc1 (configuration not stated)	5	?	?	i
COc1ccc(C(=O)N[C@H]2CO[C@H]3[C@@H]2OC[C@@H]3Nc2nccc(-c3cccs3)n2)cc1	-8	?	22%	?
O=c1cc(-c2ccncc2)oc2c(-c3cccc(CO)c3)nccc12	-11	1%[87.6 µM]	-7%[87.6 µM]	35µM*
Cc1nn2c(c1-c1ccccc1C(C)C)N(CCC(C)C)CCC2	-2	?	?	18µM*
CCOc1ccc(NC(=O)Cn2c(=O)c(-c3noc(C)n3)c3n(c2=O)CCCCC3)cc1	44	4%	29%	i
CCc1nc(C)c(C(=O)Nc2nn(C)c3cccc(N4CCOC4=O)c23)o1	22	-5%	-18%	i
O=C(NCCCN1CCCC1)c1ccc(-c2ccc(N3CCCCC3)nc2)cc1	20	0%	21%	22µM*
COc1cccc(C2Cn3nnc(-c4nc(-c5ccc(C(C)(C)C)cc5)no4)c3CO2)c1 (configuration not stated)	8	-3%	-16%	i
C[C@@H]1CN(C(=O)c2ccc3c(c2)NC(C)(CCCCc2ccccc2)CO3)C[C@H](C)O1 (some centres not stated)	-11	11%[87.6 µM]	-25%[87.6 µM]	35µM*
O=C(c1cc(Br)cn2ccnc12)N1CCC(N2CCCCC2)CC1	-11	-3%	-28%	28µM*
Cn1nnnc1C1CCCN(C(=O)C2CCCC2)C1 (configuration not stated)	-11	14%	-14%	28µM*
COCc1nnc2n1CCC(NC(=O)Cc1c[nH]c3ccccc13)CC2 (configuration not stated)	2	-6%	4%	i
CCN(CC)c1ccc(S(=O)(=O)N(CC)CC)cc1NC(=S)Nc1cccnc1	nt	nt	nt	i
NC(=O)c1ccc(CN(C(=O)c2nn(-c3ccccc3)c(=O)c3ccccc23)C2CC2)cc1	nt	nt	nt	i
CN(CC(=O)Nc1ccccc1Cl)C(=O)CSc1ncnc2scc(-c3ccccc3)c12	nt	nt	nt	i
O=C(c1ccc(F)cc1Cl)N1CCc2c(nc3cc[nH]n3c2=O)C1	8	7%	-6%	28µM*
COCc1cc(=O)n(CC(=O)Nc2cccc(Br)c2)c(N2CCOCC2)n1	34	0%	-3%	28µM*
COc1ccc(Cl)cc1NC(=O)CCC1CCCN(c2ccc(C(F)(F)F)cn2)C1 (configuration not stated)	8	0%	-19%	28µM*
SMILES	IP6K1 inhibitor	SNCA viab count	SNCA expr inh	KDM5B inhibitor
O=C(/C=C/c1cccs1)Oc1cccc2ccccc12	nt	nt	nt	i
C=C[C@@]1(C)CCC2C(=CCC3[C@]2(C)CCC[C@@]3(C)C(=O)O)C1 (some centres not stated)	6	-14%	nt	nt
COc1ccc(C)cc1Nc1nc(-c2cccc(Cl)c2)c2c(n1)-c1ccccc1OC2	-14	1%	21%	i
CCOCC1(C)COc2ccc(C(=O)NCCc3ccccc3)cc2N1 (configuration not stated)	-10	7%[87.6 µM]	71%[87.6 µM]	40µM*
O=C(NC1CC1)c1nc(-c2cccc(F)c2)c2cnccn12	4	8%[87.6 µM]	-7%[87.6 µM]	i
Cn1cc(CN(C(=O)c2ccc3nc(-c4ccccc4)cn3c2)C2CC2)cn1	-11	2%	19%	?
O=C(CCCc1ccccc1)NCC(=O)N1CCN(c2ccccn2)CC1	22	2%	4%	28µM*
CCc1cccc(NC(=O)Cn2c(N(C)Cc3ccccc3)nc(C)cc2=O)c1	-16	-9%	?	25µM*
O=C(NCCc1ccc(Cl)cc1)c1ccc2nnc(-c3ccc(F)cc3)n2c1	6	4%	-2%	nt
CN(CCCn1cc(-c2cncnc2)nn1)c1ccccc1	10	0%	-4%	i
O=C(NCc1ccc(F)cc1)c1ccc2nccn2c1	1	9%[87.6 µM]	6%[87.6 µM]	28µM*
CNC(=O)c1cccc(-c2cnc(Nc3cccnc3OC)c3c2CCO3)c1	-5	?	2%[87.6 µM]	35µM*
O=C(Nc1ccncn1)[C@@H]1C[C@@H](c2ccc(F)cc2)N(CCOc2ccccc2)C1	2	-9%[87.6 µM]	-23%[87.6 µM]	35µM*
Cc1cc(C(=O)N[C@@H]2C[C@H](Cn3cc(CN4CCS(=O)(=O)CC4)nn3)[C@@H](O)[C@H]2O)nn1C	-1	1%	6%	i
Cc1nnc(-c2cc(N3CCN(c4ccccn4)CC3)ccn2)n1-c1ccccc1	-8	5%[87.6 µM]	-22%[87.6 µM]	i
COc1ccc(C(=O)N[C@@H]2CN(c3ncccn3)C[C@H]2CN(C)C)cc1F	5	-11%	-25%	25µM*
Cc1ccc(NC(=O)c2cc3n(n2)CC(c2ccc4c(c2)OCO4)OC3)cc1 (configuration not stated)	-8	5%	-4%	32µM*
COCC1CCN(C(=O)[C@@H]2CN(c3cnccn3)C[C@H]2COC)CC1	5	-15%	5%	25µM*
Cc1cc(-c2cc3c(ccn3C(C)C)c(C(=O)NCc3c(C)cc(C)[nH]c3=O)n2)ccn1	14	-19%[87.6 µM]	-5%[87.6 µM]	i
O=C1CC2(CCN(Cc3ccccc3)CC2)Oc2ccccc21	8	6%[87.6 µM]	30%[87.6 µM]	35µM*
COc1ccccc1CNC(=O)[C@@H]1Cc2cn(C)c3cccc(c23)[C@H](CC(C)C)N1	-5	?	?	35µM*
O=C(Nc1ccc(Br)cc1F)c1cc2nc(-c3ccco3)cc(C(F)(F)Cl)n2n1	-2	5%	11%	?
O=C1CC2(CCN(Cc3ccsc3)CC2)Oc2ccccc21	11	10%[87.6 µM]	132%[87.6 µM]	35µM*
COc1ccccc1C(=O)N[C@@H]1CN(Cc2ccncc2)C[C@H]1CN(C)C	26	-15%	-9%	22µM*
CCOc1ccc(NC(=O)C2CC(=O)N(c3n[nH]c4cccc(F)c34)C2)cc1 (configuration not stated)	-2	1%	10%	22µM*
SMILES	IP6K1 inhibitor	SNCA viab count	SNCA expr inh	KDM5B inhibitor
O=C(NC1CCCC1)N1CCN(Cc2ccccc2-c2cccnc2)CC1	5	0%[12.5 µM]	19%	nt
COc1ccc(NC2CCCN(CC(=O)Nc3ccc(C)cn3)C2)cc1 (configuration not stated)	0	-1%	-5%	16µM*
O=C(Nc1nccs1)c1ccc2c(c1)OCCN(c1ccccc1)C2	-6	6%[87.6 µM]	24%[87.6 µM]	?
COc1ccc(-c2cc(C(=O)NCC3CC3)c3c(C4CCCN4)noc3n2)cc1 (configuration not stated)	3	4%	-7%	?
COC[C@@H]1CN(c2ncccn2)C[C@H]1C(=O)NCc1ccccc1OC	3	-2%	-14%	18µM*
CCCc1nc(C(=O)NCc2nc(C)cc(C(F)(F)F)n2)cs1	5	-3%	4%	i
